These results are taken from ChEMBL document CHEMBL2218924, “A broad activity screen in support of a chemogenomic map for kinase signalling research and drug discovery” (Biochem J, 2013).

Experiment [1] deals with MAP kinase-activated protein kinase 2 (Homo sapiens) (UniProt P49137). Particulars: at 10 µM.
Experiment [2] deals with MAP kinase-activated protein kinase 3 (Homo sapiens) (UniProt Q16644). Particulars: at 10 µM.
Experiment [3] addresses Serine/threonine-protein kinase MARK1 (Homo sapiens) (UniProt Q9P0L2). To be noted: at 1 µM.
For experiment [4] the target is unchanged. To be noted: at 10 µM.
Experiment [5] has as its target Dual specificity mitogen-activated protein kinase kinase 1 (Homo sapiens) (UniProt Q02750). To be noted: at 1 µM.
For experiment [6] the target is unchanged. Particulars: at 10 µM.
For experiment [7], the target named is Maternal embryonic leucine zipper kinase (Homo sapiens) (UniProt Q14680). Particulars: at 1 µM.
Experiment [8] has the same target. Particulars: at 10 µM.
The target of experiment [9] is Misshapen-like kinase 1 (Homo sapiens) (UniProt Q8N4C8). To be noted: at 1 µM.
Experiment [10] has the same target. Particulars: at 10 µM.
In experiment [11] the target is T1, Dual specificity mitogen-activated protein kinase kinase 6 (Homo sapiens) (UniProt P52564).
T1 sequence (whole entry): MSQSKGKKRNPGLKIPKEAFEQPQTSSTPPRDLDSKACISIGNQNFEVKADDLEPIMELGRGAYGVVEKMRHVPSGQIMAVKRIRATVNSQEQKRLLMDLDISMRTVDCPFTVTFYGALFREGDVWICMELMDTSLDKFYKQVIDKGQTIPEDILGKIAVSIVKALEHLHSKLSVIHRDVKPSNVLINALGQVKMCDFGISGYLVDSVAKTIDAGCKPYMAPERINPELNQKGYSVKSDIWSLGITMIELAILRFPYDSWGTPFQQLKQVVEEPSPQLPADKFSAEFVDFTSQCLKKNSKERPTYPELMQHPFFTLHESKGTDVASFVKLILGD
To be noted: at 1 µM.

The target of experiment [12] is T1, Dual specificity mitogen-activated protein kinase kinase 6 (Homo sapiens). To be noted: at 10 µM.
Experiment [13] addresses T2, Dual specificity mitogen-activated protein kinase kinase 7 (Homo sapiens) (UniProt O14733).
T2 sequence (whole entry): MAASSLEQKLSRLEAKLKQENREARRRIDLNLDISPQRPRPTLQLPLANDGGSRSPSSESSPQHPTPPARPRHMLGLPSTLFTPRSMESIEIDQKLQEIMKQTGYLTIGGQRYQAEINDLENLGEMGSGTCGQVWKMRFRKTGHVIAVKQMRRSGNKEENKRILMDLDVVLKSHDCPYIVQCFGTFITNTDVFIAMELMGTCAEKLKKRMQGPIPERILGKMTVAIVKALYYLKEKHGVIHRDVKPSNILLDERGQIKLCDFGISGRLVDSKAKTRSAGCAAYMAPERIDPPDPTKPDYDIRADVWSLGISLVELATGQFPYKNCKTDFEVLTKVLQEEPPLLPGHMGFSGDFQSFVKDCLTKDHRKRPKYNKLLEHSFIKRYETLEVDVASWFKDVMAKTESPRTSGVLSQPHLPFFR
Particulars: at 1 µM.

Experiment [14] has as its target T2, Dual specificity mitogen-activated protein kinase kinase 7 (Homo sapiens). To be noted: at 10 µM.
Experiment [15] addresses Myosin light chain kinase, smooth muscle (Homo sapiens) (UniProt Q15746). Particulars: at 1 µM.
The target is the same in experiment [16]. To be noted: at 10 µM.
In experiment [17] the target is Mitogen-activated protein kinase kinase kinase 9 (Homo sapiens) (UniProt P80192). Particulars: at 1 µM.
The target is the same in experiment [18]. Particulars: at 10 µM.
Experiment [19] addresses Serine/threonine-protein kinase MRCK alpha (Homo sapiens) (UniProt Q5VT25). To be noted: at 1 µM.
The target is the same in experiment [20]. To be noted: at 10 µM.

Chain of Dual specificity mitogen-activated protein kinase kinase 1 (Homo sapiens) (Q02750 whole entry): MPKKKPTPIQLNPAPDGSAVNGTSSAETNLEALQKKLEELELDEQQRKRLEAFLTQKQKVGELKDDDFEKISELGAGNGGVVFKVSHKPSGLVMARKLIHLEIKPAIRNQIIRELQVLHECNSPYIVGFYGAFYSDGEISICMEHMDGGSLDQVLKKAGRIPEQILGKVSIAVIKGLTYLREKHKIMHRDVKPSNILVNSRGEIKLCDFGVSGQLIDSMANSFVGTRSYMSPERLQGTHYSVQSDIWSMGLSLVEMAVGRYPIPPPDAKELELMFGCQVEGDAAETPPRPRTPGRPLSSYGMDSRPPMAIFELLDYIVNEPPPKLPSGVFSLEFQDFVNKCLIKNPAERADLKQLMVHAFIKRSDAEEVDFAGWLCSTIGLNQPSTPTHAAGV
Chain of Maternal embryonic leucine zipper kinase (Homo sapiens) (Q14680 whole entry, looked up): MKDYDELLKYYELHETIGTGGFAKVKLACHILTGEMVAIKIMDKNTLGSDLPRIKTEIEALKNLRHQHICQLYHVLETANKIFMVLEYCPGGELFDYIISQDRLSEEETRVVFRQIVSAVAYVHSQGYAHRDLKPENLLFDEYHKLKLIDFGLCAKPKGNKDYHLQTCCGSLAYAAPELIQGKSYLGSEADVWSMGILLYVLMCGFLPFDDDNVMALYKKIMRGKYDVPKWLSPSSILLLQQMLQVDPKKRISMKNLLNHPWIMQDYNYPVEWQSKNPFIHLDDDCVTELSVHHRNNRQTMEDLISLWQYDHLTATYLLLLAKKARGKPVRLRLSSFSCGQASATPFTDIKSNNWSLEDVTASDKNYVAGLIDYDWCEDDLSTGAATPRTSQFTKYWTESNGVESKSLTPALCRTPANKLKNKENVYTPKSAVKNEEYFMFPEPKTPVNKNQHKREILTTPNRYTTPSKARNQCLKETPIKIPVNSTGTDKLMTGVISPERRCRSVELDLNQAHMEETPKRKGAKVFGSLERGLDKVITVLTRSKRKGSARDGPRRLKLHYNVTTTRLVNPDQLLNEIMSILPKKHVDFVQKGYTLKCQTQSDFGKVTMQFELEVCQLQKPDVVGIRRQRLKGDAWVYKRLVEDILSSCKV
Chain of Serine/threonine-protein kinase MRCK alpha (Homo sapiens) (Q5VT25 whole entry): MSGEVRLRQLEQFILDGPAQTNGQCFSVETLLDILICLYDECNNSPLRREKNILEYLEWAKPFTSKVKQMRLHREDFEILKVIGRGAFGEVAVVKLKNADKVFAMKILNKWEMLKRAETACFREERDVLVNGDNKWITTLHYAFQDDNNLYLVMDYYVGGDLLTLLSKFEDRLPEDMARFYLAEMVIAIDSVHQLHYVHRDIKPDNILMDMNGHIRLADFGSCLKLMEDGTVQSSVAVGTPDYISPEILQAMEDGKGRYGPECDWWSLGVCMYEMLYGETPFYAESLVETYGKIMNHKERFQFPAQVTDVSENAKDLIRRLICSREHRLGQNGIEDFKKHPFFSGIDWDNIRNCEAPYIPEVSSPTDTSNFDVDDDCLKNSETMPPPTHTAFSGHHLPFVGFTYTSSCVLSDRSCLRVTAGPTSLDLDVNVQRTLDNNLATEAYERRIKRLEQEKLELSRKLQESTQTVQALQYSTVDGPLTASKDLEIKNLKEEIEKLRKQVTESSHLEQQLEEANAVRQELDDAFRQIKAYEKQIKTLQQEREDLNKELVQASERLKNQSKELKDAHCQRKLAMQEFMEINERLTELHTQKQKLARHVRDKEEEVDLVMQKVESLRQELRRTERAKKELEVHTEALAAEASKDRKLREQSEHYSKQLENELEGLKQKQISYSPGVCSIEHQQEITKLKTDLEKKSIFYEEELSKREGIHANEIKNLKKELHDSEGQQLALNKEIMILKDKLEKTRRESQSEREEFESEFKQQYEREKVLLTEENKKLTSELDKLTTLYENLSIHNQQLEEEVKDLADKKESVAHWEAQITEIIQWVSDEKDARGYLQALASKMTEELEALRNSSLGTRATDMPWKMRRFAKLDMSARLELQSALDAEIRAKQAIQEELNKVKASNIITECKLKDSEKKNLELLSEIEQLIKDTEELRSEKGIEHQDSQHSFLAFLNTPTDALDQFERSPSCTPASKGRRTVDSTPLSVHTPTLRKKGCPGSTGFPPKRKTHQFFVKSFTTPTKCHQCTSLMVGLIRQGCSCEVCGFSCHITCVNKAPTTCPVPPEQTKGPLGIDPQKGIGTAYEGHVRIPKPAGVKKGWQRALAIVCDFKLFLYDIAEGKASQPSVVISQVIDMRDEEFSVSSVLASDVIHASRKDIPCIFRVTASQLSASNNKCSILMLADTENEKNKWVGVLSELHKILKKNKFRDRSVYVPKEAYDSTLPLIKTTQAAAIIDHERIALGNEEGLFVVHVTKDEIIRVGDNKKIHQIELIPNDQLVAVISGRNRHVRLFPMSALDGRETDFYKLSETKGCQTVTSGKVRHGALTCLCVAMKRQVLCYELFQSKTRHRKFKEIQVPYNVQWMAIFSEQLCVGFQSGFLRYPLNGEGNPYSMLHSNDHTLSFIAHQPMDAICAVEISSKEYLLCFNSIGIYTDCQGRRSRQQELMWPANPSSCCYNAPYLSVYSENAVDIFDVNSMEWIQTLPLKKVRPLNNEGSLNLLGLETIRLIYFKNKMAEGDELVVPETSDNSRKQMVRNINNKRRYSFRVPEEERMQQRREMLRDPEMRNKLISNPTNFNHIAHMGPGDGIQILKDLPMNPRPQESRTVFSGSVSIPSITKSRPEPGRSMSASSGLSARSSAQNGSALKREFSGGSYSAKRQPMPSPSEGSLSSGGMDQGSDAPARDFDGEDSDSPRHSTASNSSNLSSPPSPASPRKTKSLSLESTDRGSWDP
Chain of Myosin light chain kinase, smooth muscle (Homo sapiens) (Q15746 whole entry): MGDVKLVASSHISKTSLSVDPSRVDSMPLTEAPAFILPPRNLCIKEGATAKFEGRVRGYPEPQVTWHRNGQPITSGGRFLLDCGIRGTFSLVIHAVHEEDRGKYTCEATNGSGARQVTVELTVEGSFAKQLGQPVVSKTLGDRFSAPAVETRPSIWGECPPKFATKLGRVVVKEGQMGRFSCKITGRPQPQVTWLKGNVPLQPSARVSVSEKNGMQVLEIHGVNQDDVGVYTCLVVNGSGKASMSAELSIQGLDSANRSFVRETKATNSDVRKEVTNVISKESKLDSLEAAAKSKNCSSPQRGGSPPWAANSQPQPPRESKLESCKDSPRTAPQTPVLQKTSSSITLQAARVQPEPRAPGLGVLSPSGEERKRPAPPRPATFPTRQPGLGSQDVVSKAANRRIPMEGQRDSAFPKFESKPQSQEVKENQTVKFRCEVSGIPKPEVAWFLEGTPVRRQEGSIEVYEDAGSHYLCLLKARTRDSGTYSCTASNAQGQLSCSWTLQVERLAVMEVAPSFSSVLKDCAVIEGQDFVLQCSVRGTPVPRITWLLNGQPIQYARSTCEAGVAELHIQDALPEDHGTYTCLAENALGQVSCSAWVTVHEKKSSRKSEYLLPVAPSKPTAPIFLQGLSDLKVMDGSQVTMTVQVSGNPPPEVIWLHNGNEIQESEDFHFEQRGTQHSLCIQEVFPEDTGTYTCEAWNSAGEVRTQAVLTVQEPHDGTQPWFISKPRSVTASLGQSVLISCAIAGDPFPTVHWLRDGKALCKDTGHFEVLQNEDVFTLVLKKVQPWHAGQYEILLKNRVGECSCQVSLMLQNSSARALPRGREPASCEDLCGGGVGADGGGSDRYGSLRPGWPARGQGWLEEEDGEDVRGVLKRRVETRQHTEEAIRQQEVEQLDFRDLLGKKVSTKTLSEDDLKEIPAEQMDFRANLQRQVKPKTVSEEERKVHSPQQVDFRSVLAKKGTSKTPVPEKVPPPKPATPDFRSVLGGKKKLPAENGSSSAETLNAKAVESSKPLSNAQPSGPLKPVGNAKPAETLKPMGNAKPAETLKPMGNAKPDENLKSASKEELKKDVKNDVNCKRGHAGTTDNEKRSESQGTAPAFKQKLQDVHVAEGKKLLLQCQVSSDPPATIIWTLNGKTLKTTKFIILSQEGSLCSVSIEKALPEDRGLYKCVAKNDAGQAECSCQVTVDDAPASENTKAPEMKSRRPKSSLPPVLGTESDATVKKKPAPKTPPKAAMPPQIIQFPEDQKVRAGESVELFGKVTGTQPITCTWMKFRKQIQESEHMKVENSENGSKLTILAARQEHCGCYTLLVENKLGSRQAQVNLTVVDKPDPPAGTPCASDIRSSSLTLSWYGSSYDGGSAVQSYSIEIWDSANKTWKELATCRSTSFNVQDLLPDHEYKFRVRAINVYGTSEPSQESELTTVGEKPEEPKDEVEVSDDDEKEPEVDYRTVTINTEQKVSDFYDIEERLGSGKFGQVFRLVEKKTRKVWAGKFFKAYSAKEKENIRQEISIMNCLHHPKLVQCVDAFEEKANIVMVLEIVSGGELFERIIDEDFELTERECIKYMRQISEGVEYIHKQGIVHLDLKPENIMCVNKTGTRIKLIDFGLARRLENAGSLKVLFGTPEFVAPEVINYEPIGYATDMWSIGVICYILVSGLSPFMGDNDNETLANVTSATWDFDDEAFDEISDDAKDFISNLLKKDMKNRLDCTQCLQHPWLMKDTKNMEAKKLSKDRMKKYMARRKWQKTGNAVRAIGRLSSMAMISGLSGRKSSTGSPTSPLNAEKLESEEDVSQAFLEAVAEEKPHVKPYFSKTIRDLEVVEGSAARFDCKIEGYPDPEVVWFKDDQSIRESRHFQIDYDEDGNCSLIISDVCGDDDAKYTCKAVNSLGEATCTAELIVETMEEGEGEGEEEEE
Chain of MAP kinase-activated protein kinase 3 (Homo sapiens) (Q16644 whole entry, looked up): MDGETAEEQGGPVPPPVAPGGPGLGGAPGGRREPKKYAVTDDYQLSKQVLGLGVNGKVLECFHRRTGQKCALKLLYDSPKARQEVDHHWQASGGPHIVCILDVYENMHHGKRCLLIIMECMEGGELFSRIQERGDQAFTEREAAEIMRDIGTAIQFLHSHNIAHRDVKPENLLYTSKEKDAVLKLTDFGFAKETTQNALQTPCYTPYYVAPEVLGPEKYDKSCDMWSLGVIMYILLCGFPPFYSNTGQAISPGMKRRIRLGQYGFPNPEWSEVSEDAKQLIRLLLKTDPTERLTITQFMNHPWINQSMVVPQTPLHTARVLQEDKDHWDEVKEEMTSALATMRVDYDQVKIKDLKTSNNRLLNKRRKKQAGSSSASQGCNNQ

Take `CO[C@@H]1[C@H](N(C)C(=O)c2ccccc2)C[C@H]2O[C@]1(C)n1c3ccccc3c3c4c(c5c6ccccc6n2c5c31)C(=O)NC4`: the residual activity in experiment [1] was 47%; in experiment [2], 37%; in [3], 1%; in [4] it was 0%; in [5], 74%; in [6], 56%. The residual activity stood at 5% in [7]; 2% in experiment [8]; 52% in experiment [9]; 18% in experiment [10]; 52% in experiment [11]; 58% in experiment [12]. The residual activity was 111% in [13]; 135% in experiment [14]; 13% in [15]; 10% in [16]; 1% in experiment [17]; 1% in experiment [18]. The residual activity in experiment [19] came to 93%; in [20], 102%.
Consider `Cc1nc(-c2ccccc2)c(-c2ccncc2)o1`, for which the residual activity was 110% in experiment [1]; 101% in experiment [2]; 97% in [3]; 89% in experiment [4]; 105% in experiment [5]; 106% in experiment [6]. Moreover, the residual activity stood at 104% in [7]; 89% in [8]; 118% in [9]; 88% in experiment [10]; 99% in experiment [11]; 37% in experiment [12]. Also, the residual activity amounted to 100% in experiment [13]; 103% in [14]; 106% in [15]; 88% in experiment [16]; 106% in experiment [17]; 102% in [18]. Moreover, the residual activity in experiment [19] was 114%; in experiment [20], 129%.
In the case of `O=C1NC(=O)c2c1c1c3ccccc3[nH]c1c1[nH]c3cc(Br)ccc3c21`, the residual activity turned out to be 93% in [1]; 89% in [2]; 67% in [3]; 34% in [4]; 75% in experiment [5]; 98% in [6]. For the same molecule, the residual activity in experiment [7] worked out at 87%; in experiment [8] it was 82%; in experiment [9], 109%; in [10], 90%; in [11], 94%; in experiment [12], 87%. The residual activity in experiment [13] was determined as 87%; in [14], 86%; in experiment [15] it was 27%; in experiment [16] it was 37%; in [17], 85%; in experiment [18], 31%. Besides, the residual activity is 87% in [19] and 88% in experiment [20].
For the molecule `CCN(CC)CCCCN1c2ccccc2Oc2ccc(Cl)cc21`, the residual activity in experiment [1] was determined as 133%; in experiment [2], 146%; in experiment [3], 106%; in [4] it was 106%; in experiment [5], 117%; in [6], 115%. In addition, the residual activity was found to be 96% in [7]; 105% in [8]; 107% in experiment [9]; 95% in [10]; 99% in [11]; 119% in experiment [12]. The residual activity in [13] came out at 120%; in [14], 118%; in experiment [15], 79%; in experiment [16], 102%; in experiment [17], 93%; in experiment [18], 102%. The residual activity in experiment [19] was found to be 133%; in experiment [20], 119%.
For `COc1ccc(C(=O)Nc2sc3c(c2C(N)=O)CCCC3)cc1OC`, the residual activity in experiment [1] was 88%; in experiment [2], 79%; in experiment [3], 81%; in experiment [4], 81%; in experiment [5] it was 120%; in experiment [6] it was 101%. Further, the residual activity in experiment [7] was 78%; in experiment [8], 78%; in experiment [9], 95%; in [10], 92%; in experiment [11], 80%; in experiment [12], 120%. Besides, the residual activity in experiment [13] worked out at 90%; in experiment [14] it was 73%; in [15], 80%; in experiment [16] it was 66%; in experiment [17], 90%; in experiment [18], 96%. For the same molecule, the residual activity in [19] was 92%; in experiment [20], 85%.
For `N#C/C(=C(\N)Sc1ccc(N)cc1)c1ccccc1C(F)(F)F`, the residual activity in experiment [1] amounted to 69%; in [2] it was 88%; in [3], 72%; in experiment [4], 54%; in experiment [5], 104%; in experiment [6] it was 101%. Moreover, the residual activity came to 67% in experiment [7]; 62% in experiment [8]; 106% in experiment [9]; 91% in experiment [10]; 93% in experiment [11]; 83% in [12]. Moreover, the residual activity stood at 88% in experiment [13]; 96% in experiment [14]; 95% in experiment [15]; 75% in [16]; 93% in experiment [17]; 89% in [18]. The results for the residual activity in experiment [19] and in experiment [20] were 107% and 94%, respectively.
